Values joined by “and” are separate entries in the source; they are usually repeats but may differ in a detail not shown here. Equal values may be shown once. In all, about 1,300 compounds went through this assay and about 25 (2%) were called active. A call without a number means that no potency is given here. Roughly 9% stayed inconclusive and do not appear here. Calls follow the shape of the dose curve; as a rule, active = well fitted activation curve with a large enough effect; inconclusive = small, poorly fitted or top-dose-only effect; inactive = flat fitted curve, though single readings scatter. Many of the other results were omitted from the sample, so actives are more common in it than they were.
Each compound was assayed against Glucagon-like peptide 1 receptor (Homo sapiens) (UniProt P43220) (assay: qHTS of GLP-1 Receptor Agonists: Hit Validation). Conditions: HEK293 GLP-1R, cAMP-response luciferase, 4-6 h; series mostly up to 46.1 µM.
Outline: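 Luminescence from a cAMP-responsive luciferase reporter was read 12 min after detection reagent at RT. Before that, HEK293 cells stably expressing GLP-1R plus reporter, seeded 12 h earlier, were exposed to compound for 4-6 hr at 37 deg C.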
Potency is read from the fitted curve at half-maximal effect.

Chain of Glucagon-like peptide 1 receptor (Homo sapiens) (P43220 whole entry, looked up): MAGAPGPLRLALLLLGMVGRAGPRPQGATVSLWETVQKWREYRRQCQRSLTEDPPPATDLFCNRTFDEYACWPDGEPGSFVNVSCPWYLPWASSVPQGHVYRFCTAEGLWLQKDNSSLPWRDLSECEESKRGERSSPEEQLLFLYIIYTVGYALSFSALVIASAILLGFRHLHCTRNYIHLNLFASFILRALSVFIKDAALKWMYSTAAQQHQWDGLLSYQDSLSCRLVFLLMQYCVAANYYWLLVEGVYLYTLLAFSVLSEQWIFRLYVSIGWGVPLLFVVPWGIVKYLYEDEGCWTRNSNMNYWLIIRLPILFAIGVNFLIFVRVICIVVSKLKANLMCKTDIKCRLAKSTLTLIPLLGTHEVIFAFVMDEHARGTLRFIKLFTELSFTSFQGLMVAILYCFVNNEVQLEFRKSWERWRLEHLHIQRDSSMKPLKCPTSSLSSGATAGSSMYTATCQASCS

Structure (SMILES) | Potency
Cc1ccc(-c2cc(NC=O)c3ncc(-c4cnn(C)c4)n3c2)cc1 | inactive
COc1cc2c(cc1OC)CN(C(=O)c1ccc(S(=O)(=O)N(C)c3ccccc3)cc1)CC2 | inactive
CCOC(=O)c1c(NC(=O)COC)sc(C)c1C | inactive
N#Cc1nc(-c2cccs2)oc1NCc1ccco1 | inactive
COC(=O)c1ccc(OCC2c3cc(OC)c(OC)cc3CCN2C(C)=O)cc1 (stereo not given) | inactive
COc1ccc(C2=Nn3c(nnc3-c3ccccc3Cl)SC2)cc1OC1CCOC1 (stereo not given) | 13 µM (active)
Cc1cccc(OCCNc2cc(N3CCOCC3)ccc2[N+](=O)[O-])c1 | inactive
COc1ccc(-c2nc(C#N)c(NC(C)c3ccccc3)o2)cc1OC (stereo not given) | inactive
COc1cc2c(cc1OC)CN(C(=O)c1ccc(N3CCCC3)c([N+](=O)[O-])c1)CC2 | inactive
CCCCCCSC1=C(C#N)C(c2ccc(O)cc2)CC(=O)N1 (stereo not given) | inactive
OC(c1ccccc1)c1nc(-c2ccccc2)cs1 (stereo not given) | inactive
Cc1ccccc1Nc1nc(N)nc(-c2oc3ccccc3c2C)n1 | inactive
COc1ccc(C(=O)COC(=O)c2cc([N+](=O)[O-])ccc2N2CCOCC2)c(OC)c1 | 20.6 µM (active)
CC(C)n1nnnc1SCC(=O)N1N=C(c2cccs2)CC1c1cccs1 (stereo not given) | inactive
COc1cccc(C2=CC(=O)C[C@H](c3ccc(OC)c(OC)c3)C2)c1 | inactive
Cc1nn(-c2ccccc2)c(Cl)c1/C=N/NC(N)=O | inactive
COCCNc1nc(Nc2ccc(C)cc2C)c2sccc2n1 | 9.2 µM (active)
CCOC(=O)C1CCCN(C2=NC(=O)/C(=C/c3ccc(O)c(OCC)c3)S2)C1 (stereo not given) | inactive
COc1ccc([N+](=O)[O-])cc1NS(=O)(=O)c1cc(C(=O)N2CCN(C)CC2)ccc1OC | inactive
Cc1cc(C)nc(N2CCCC(C(=O)Nc3ccc4nc(C)c(C)nc4c3)C2)n1 (stereo not given) | inactive
CCc1cc2c(-c3ccccc3)cc(=O)oc2c(CN2CCOCC2)c1O | inactive
CC(=O)NC1(c2ccccc2)CCN(c2cc(C)nc(-c3ccccc3)n2)CC1 | inactive
CCOC(=O)C1(C)CCCN(C(=O)c2cc(C)oc2C)C1 (stereo not given) | inactive

Structure (SMILES) | Potency
O=CNc1cc(-c2ccccc2)cn2c(-c3ccc(F)c(Cl)c3)cnc12 | inactive
COc1cccc(Cn2c(N)c(C#N)c3nc4ccccc4nc32)c1OC | inactive
COc1ccc(C2=Nn3c(nnc3-c3ccccc3OC)SC2)cc1OC | 5.8 µM (active)
COc1ccc(OC)c(/C=N/n2c(-c3n[nH]c4c3CCC4)n[nH]c2=S)c1 | inactive
C=CCSc1nc2c(c(=O)[nH]c(=O)n2C)n1CC | inactive
CCOC(=O)c1cnc2c(c(C)nn2CC)c1NC1CC1 | inactive
COc1cc2c(cc1OC)/C(=C/C(=O)N1CCOCC1)NC(C)(C)C2 | inactive
CCN(CC)c1ncnc2c1cnn2Cc1ccc(C)cc1 | inactive
CCCn1c2ccc(F)cc2c2nnc(SCCN3CCOCC3)nc21 | inactive
COc1ccc(C(=O)Cc2ccccc2)cc1OC | inactive
COc1ccc(/C=N/n2c(-c3ccc(C)cc3)n[nH]c2=S)cc1OC | inactive
N#C/C(=C\c1ccc(N2CCOCC2)c([N+](=O)[O-])c1)c1nc2ccccc2[nH]1 | inactive
COc1ccc(-c2cc(NC=O)c3ncc(-c4ccc(OC)c(OC)c4)n3c2)c(OC)c1 | 2.59 µM (active)
CCSc1cc(C)nc2c(-c3ccccc3)c(C)nn12 | inactive
CCOC(=O)c1c(NC(=O)Cc2ccccc2)sc2c1CCN(CC)C2 | inactive
CCN=C1S/C(=C\c2cn(CC)c3ccccc23)C(=O)N1CC | inactive
COc1cc(-c2cnc3c(NC=O)cc(-c4ccccc4Cl)cn23)cc(OC)c1OC | 5.8 µM (active)
Cc1ccc(NC(=O)Nc2ccc([N+](=O)[O-])cc2)nc1 | inactive
COc1cccc(Nc2nc(N)c([N+](=O)[O-])c(NCc3ccco3)n2)c1 | inactive
CCOC(=O)CN1C(=O)S/C(=C/c2ccc(OCc3ccc(C(=O)O)cc3)cc2)C1=O | inactive
CC(CCc1ccco1)NC(=O)c1cccc2c1C(=O)N(C1CCCCC1)C2 (stereo not given) | inactive
CCc1cc(=O)oc2c3c(cc(OCC(=O)Nc4cccnc4)c12)OC(C)(C)CC3 | inactive
COc1ccc(CCN(C)C/C=C/c2ccccc2[N+](=O)[O-])cc1OC | inactive

Structure (SMILES) | Potency
COc1ccc(CNC(=O)c2cccc3c(-c4cnn(C)c4)coc23)cc1OC | inactive
COc1ccc(C(C)=O)cc1COC(=O)c1ccc2c(c1)OCCO2 | inactive
O=C(Cn1nc(-c2ccc(N3CCOCC3)c([N+](=O)[O-])c2)c2ccccc2c1=O)N1CCCCC1 | inactive
COc1ccc(C2=Nn3c(nnc3C3CCCCC3)SC2)cc1OC | 8.2 µM (active)
COc1ccc(N/C=C/C(=O)c2ccc(OC)c(OC)c2)cc1 | inactive
CCCOc1ccc2c(=O)c(-c3cc(C(=O)OC)oc3C)c(C)oc2c1 | inactive
C=C[C@@]1(C)CC(=O)[C@]2(O)[C@@]3(C)[C@@H](O)CCC(C)(C)[C@@H]3[C@H](O)[C@H](OC(C)=O)[C@@]2(C)O1 | 2 µM (active) and 1.84 µM (active)
COC(=O)Cc1c(C)c2ccc(OCc3nn[nH]n3)cc2oc1=O | inactive
COc1cc2c(cc1OC)C1=C(C#N)CCC(=NC(=O)c3ccc(Cl)cc3)N1CC2 | inactive
CCOc1ccc(Br)cc1S(=O)(=O)Nc1ccc(C(=O)OCC(=O)N(C)c2ccccc2)cc1 | inactive
CSc1nnc(C)c(/C=C/Nc2ccc(F)cc2)n1 | inactive
COCCCNC(=S)N/N=C/c1ccc2ccccc2c1 | inactive
COc1ccc(C2=NN(C(C)=O)C(c3cccs3)C2)cc1OC (stereo not given) | inactive
CC(=O)c1cc(C#N)c(SCC(=O)OC(C)(C)C)nc1C | inactive
CCN1CCN(C2=C(Cl)C(=O)N(Cc3ccccc3)C2=O)CC1 | inactive
Cc1cc(C)c2c(N)c(C(=O)NCC3CCCCC3)sc2n1 | inactive
Fc1ccccc1COc1ccc(Br)cc1CNCc1cccnc1 | inactive
CCOC(=O)c1sc(NC(=O)/C=C/c2cnn(CC)c2C)c(C(=O)OCC)c1C | inactive
O=c1ccc2ccc(OCCOc3cccc(Cl)c3)cc2o1 | inactive
COc1ccccc1N1CCN(C(=O)/C=C/c2ccco2)CC1 | inactive
COc1ccc(S(=O)(=O)N(C)C)cc1NC(=O)c1ccc(OCC(=O)N2CCOCC2)c(OC)c1 | inactive
COc1ccc(C2=Nn3c(nnc3-c3ccccc3)SC2)cc1OC | inactive
COc1ccc(-c2cnc3c(NC=O)cc(-c4ccc(C(=O)N5CCOCC5)cc4)cn23)cc1OC | inactive

Structure (SMILES) | Potency
CC(=O)c1cccc(Nc2nc(=O)c3cccnc3s2)c1 | inactive
Cc1ccc(NC(=O)COc2ccc(CCO)cc2-n2nc3ccccc3n2)cc1C | inactive
OCCNc1nc(-c2ccccc2)c2cc(Cl)ccc2n1 | inactive
Cc1cccc(C(=O)N2CCC[C@H]2C(=O)N2CCC[C@H]2C(=O)NCc2ccncc2)c1 | inactive
CCOc1ccc(Oc2c(/C=N/NC(N)=O)c(C)nn2-c2ccccc2)cc1 | inactive
O=c1[nH]n(CC2COC3(CCCCC3)O2)c(=O)c2ccccc12 (stereo not given) | inactive
Cc1ccc(CNCCCSc2ncccn2)cc1 | inactive
Cc1cccc(-c2nnc3sc(-c4ccccc4C)nn23)c1 | inactive
COc1cc2c(cc1OC)/C(=C/C(=O)c1ccccc1)NCC2 | inactive
COc1ccc(N(CC(=O)N/N=C/c2ccc(OC)c(OC)c2)S(=O)(=O)c2ccccc2)cc1 | inactive
Cc1nn(C)cc1CNC(=O)c1cnn2c(C(F)F)cc(C3CC3)nc12 | inactive
Cc1ccc(CNc2cc(-c3nn4c(C)nnc4s3)ccc2C)s1 | inactive
C/C(=N\Nc1nc2ccccc2[nH]1)c1ccc(C)o1 | inactive
CCCc1cc(-c2ccc(O)c(OCC)c2)c(C#N)c(N)n1 | inactive
CCN(CC)c1nc2ccccc2nc1C(C#N)C(=O)NCCCOC (stereo not given) | inactive
COc1cc(SC)ccc1C(=O)OCc1nc2ccsc2c(=O)[nH]1 | inactive
CCOc1ncccc1C(=O)OCc1ccc(C(=O)OC)o1 | inactive
COc1ccccc1Nc1nc(Cl)nc(Nc2ccccc2OC)n1 | inactive
COc1cccc(OC)c1C(=O)Nc1ccc(C(=O)c2ccncc2)cc1 | inactive
Cc1nc2cc(-c3cccc(F)c3)nn2c(N2CCN(C(=O)c3ccco3)CC2)c1C | inactive
COc1ccccc1Nc1cc(C(=O)NCc2cccnc2)c2ccccc2n1 | inactive
COc1ccc(C2=Nn3c(nnc3-c3ccco3)SC2)cc1 | inactive
CSc1ncccc1C(=O)OCc1c(F)cccc1Cl | inactive

Structure (SMILES) | Potency
COC(=O)c1sc(NC(=O)CSc2nc3cccnc3n2C2CCCCC2)nc1C | inactive
CC(=O)c1cccc(N2C(=O)C3C4CCC(C4=C(C)C)C3C2=O)c1 (stereo not given) | inactive
C#CCOc1ccc2c3c(c(=O)oc2c1)CCCC3 | inactive
CCOc1ccc(CCNC(=O)c2ccc3ccccc3n2)cc1OCC | inactive
COc1ccc(F)cc1-c1cc(NC(C)=O)c2ncc(-c3cc(OC)c(OC)c(OC)c3)n2c1 | inactive
CCOC(=O)c1cc(NC(=O)c2cccnc2)cc(C(=O)OCC)c1 | inactive
Cc1cccc(-c2nc(C#N)c(N3CCCCCC3)o2)c1 | inactive
CCN1CCN(c2nc3sc4c(c3c3ncnn23)CC(C)CC4)CC1 (stereo not given) | inactive
COC(=O)[C@@H]1CCCN1C(=O)c1cc(COc2cccc3cccnc23)on1 | inactive
CC1CCN(CCCNC(=O)c2cc3c(Cl)nc4ccccc4c3s2)CC1 | inactive
COc1cccc(-c2cnc3c(NC=O)cc(-c4ccc(N(C)C)cc4)cn23)c1 | inactive
Cc1c(C(=O)N(C)C(C)c2ccccn2)oc2c(F)cccc12 (stereo not given) | inactive
CCCCn1c(=NC(=O)c2cccnc2)c(C(=O)OCC)cc2c(=O)n3ccccc3nc21 | inactive
CCOC(=O)C1=C(COC(=O)c2cc(S(=O)(=O)N3CCOCC3)ccc2F)NC(=O)NC1C (stereo not given) | inactive
COc1cc(C#Cc2ccc3cc(CCO)oc(=O)c3c2)cc(OC)c1 | inactive
CCc1ccc(C(=O)COC(=O)c2cc([N+](=O)[O-])ccc2NCCO)cc1 | inactive
CC(=O)c1ccc(-c2cnc3c(NC=O)cc(-c4ccccc4Oc4ccccc4)cn23)cc1 | inactive
CCOC(=O)c1cn(-c2ccccc2)nc1-c1ccncc1 | inactive
CC(=O)Nc1cc(-c2ccccc2Cl)cn2c(-c3ccc(S(C)(=O)=O)cc3)cnc12 | inactive
COCc1cccc(-c2csc(C(C)(O)c3cccc(F)c3)n2)c1 (stereo not given) | inactive
CC1Cc2cc(S(=O)(=O)N3CCCC(C(=O)N4CCCCC4)C3)ccc2N1C(=O)C1CC1 (stereo not given) | inactive
CC(=O)Nc1ccc(NC(=O)c2cc(C3CC3)nc3c2cnn3C(C)C)cc1 | inactive
C=C[C@@]1(C)CC(=O)[C@]2(O)[C@@]3(C)[C@@H](O)CCC(C)(C)[C@@H]3[C@H](OC(C)=O)[C@H](O)[C@@]2(C)O1 | 9.2 µM (active)

Source: PubChem BioAssay AID743262 (National Center for Advancing Translational Sciences (NCATS), 2014)
